Experiment [1] in a line: inhibitors of TNFa-induced NFkB p65 translocation, primary screen, imaging, HUVEC, MLSMR starter and 10KST1 sets (AID 438;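 active = inhibition above 20% together with a positive visual image hit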;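 also: compound added about 3h40 before a 20 min TNFalpha stimulation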;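 as to inhibition: signal is the nuclear over cytoplasmic p65 intensity ratio per well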). The settings on record: HUVEC TNFa-induced p65 nuclear translocation; cell count: measured here: nuclei count (cytotoxicity indicator), at 2.08 µM; inhibition: at 2 µM, stronger effect = higher value, 0% TNFa-plus-vehicle, 100% no-TNFa wells.
A short description of experiment [2]: reduction of polyQ htt aggregates in cells – imaging, exon1htt(103Q)mCFP cells, high-content imaging, primary screen (AID 483;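 active = visual image review flags a hit and inhibition of aggregation exceeds 20%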;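 also: compound exposure lasted 3 days before fixation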;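 as to nuclei count: percent of the per-plate median nuclei count of sample wells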). The settings on record: exon1htt(103Q)mCFP cell line, aggregate imaging, at 2 µM; inhibition of aggregation: stronger effect = higher value; nuclei count: measured here: cell count, toxicity.
The nature of experiment [3]: endothelial E-selectin expression blockers – imaging, HUVEC, immunofluorescence, MLSMR starter and 10KST1 sets, primary screen (AID 487;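 active = visually confirmed hit in the image check and inhibition above 20%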;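 as to inhibition: signal is fraction of cell area covered by stained E-selectin grains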;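 as to nuclei count: 100% = median nuclei count of all wells on the same plate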). The settings on record: HUVEC TNFalpha-induced E-selectin immunofluorescence imaging, at 2 µM; inhibition: stronger effect = higher value; nuclei count: measured here: cell number, toxicity.
Experiment [4] addresses Voltage-gated potassium channel subunit beta-2 (Rattus norvegicus) (UniProt P62483). Briefly: inhibitors of rat Kvbeta2 reductase activity – biochemical, NADPH fluorescence, primary screen (AID 622;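 active = fluorescence slope higher than the sample average by over 3 SD, cut at about -0.22 in these data, passing the limit was not always enough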;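 also: slope of raw intensity against log time taken from 70 to 1610 s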). The settings on record: recombinant KvBeta, 4-cyanobenzaldehyde reduction, at 10 µM, stronger effect = higher value.
The target is the same in experiment [5]. Briefly: enhancers of rat Kvbeta2 NADPH turnover – biochemical, NADPH fluorescence, primary screen (AID 623;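 active = NADPH fluorescence slope more negative than the mean of all samples by about 3 SD, 99.7% confidence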;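 also: fluorescence intensity change per second fitted from 20 to 320 s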). The settings on record: Recombinant KvBeta, NADPH fluorescence decrease slope, 10 min; at 10 µM; stronger effect = lower value.
The target in experiment [6] is Alpha-2C adrenergic receptor (Homo sapiens) (UniProt P18825). Briefly: compounds altering alpha2C-coupled GIRK flux – cell-based, HEK293 alpha2C/GIRK1/2, thallium flux, primary screen (AID 624;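 active = fluorescence slope after compound addition differing from the mean of all screened samples at 99.7% confidence, in either direction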;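 also: slope of fluorescence ratio to pre-addition baseline per second over 15 to 24 s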). The settings on record: thallium flux BTC fluorescence, at 10 µM, actives lie on both sides.
Chain of Alpha-2C adrenergic receptor (Homo sapiens) (P18825 whole entry, looked up): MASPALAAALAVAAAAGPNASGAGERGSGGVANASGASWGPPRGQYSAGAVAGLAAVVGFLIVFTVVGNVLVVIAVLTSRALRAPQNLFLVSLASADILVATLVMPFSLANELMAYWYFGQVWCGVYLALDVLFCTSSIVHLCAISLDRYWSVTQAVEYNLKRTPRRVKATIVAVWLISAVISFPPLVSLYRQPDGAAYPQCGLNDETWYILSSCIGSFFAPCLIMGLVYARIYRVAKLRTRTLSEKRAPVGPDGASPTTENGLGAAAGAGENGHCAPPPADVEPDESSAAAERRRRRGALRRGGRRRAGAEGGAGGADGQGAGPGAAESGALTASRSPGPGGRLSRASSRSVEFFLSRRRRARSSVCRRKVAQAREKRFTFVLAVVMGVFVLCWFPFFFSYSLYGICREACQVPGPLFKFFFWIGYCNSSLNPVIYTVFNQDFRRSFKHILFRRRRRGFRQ
Experiment [7] is described as follows: blockers of RIG-like receptor reporter activation – cell-based, Sendai virus stimulus, luciferase, 10K MLSCN set, TLR/RLR signaling modifier project, primary screen (AID 602276).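 Also: firefly luciferase from ISG56 promoter only with Renilla not read in this screen; 0% = Sendai virus plus DMSO and 100% = medium plus DMSO without virus.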 The settings on record: HEK293 RL24 IRF3 luciferase reporter, at 10 µM, stronger effect = higher value. (In general: In a reporter assay the amount or activity of a reporter protein is the signal.)

Experiment [8] in a line: TLR3 IRF3 reporter activation blockers – cell-based, poly I:C stimulus, luciferase, 10K MLSCN set, primary screen (AID 602277;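 active = inhibition of the reporter signal at or above 50%; inactive = inhibition below 50%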). The settings on record: HEK293-TLR3 RL24 IRF3 luciferase reporter, at 10 µM, stronger effect = higher value.

Active and inactive are the calls of the source.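 The calls were made as follows, unless noted: active = inhibition at or above 50% at 10 µM; inactive = inhibition below 50%.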

Chain of Voltage-gated potassium channel subunit beta-2 (Rattus norvegicus) (P62483 whole entry, looked up): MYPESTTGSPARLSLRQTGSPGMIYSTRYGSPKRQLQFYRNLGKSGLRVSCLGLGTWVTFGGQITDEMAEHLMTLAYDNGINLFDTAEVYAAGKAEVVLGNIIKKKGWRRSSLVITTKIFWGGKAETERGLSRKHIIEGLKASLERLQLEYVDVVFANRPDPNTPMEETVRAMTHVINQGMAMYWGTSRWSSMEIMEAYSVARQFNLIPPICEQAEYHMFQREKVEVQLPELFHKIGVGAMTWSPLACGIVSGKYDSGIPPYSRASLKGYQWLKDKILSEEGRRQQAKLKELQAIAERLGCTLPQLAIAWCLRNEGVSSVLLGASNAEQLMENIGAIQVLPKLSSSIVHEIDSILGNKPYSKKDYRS

Consider `COC(=O)[C@@H](NC(=O)NCc1ccccc1Cl)C(C)C`, for which the cell count in experiment [1] worked out at 732. For the same compound, the inhibition (in general, the relative decrease from the control value, in per cent) was 8.4% (inactive) in experiment [1], 15.5% (inactive) in experiment [3], 4.11% (inactive) in experiment [7] and 32.6% (inactive) in experiment [8]. In addition, in experiment [2], the inhibition of aggregation was -23.1% (inactive). Also, the nuclei count in experiment [2] was 100%; in experiment [3], 109%. For the same compound, the fluorescence slope in experiment [4] is -0.469 (inactive). Also, in experiment [5], the NADPH fluorescence slope is -2.9e-05 (inactive). The slope in experiment [6] is 0.00402 (inactive).

Take `Cc1ccc(-c2noc(CCC(=O)NC3CCCc4ccccc43)n2)cc1` (centres undefined): in experiment [1], the cell count came out at 377. Besides, the inhibition was -2% (inactive) in experiment [1], -27.6% (inactive) in experiment [3], 19.1% (inactive) in experiment [7] and 18.8% (inactive) in experiment [8]. Also, the inhibition of aggregation in experiment [2] was 5.2% (inactive). The nuclei count in experiment [2] was determined as 108%; in experiment [3] it was 85.8%. Besides, the fluorescence slope in experiment [4] is -0.411 (inactive). In addition, the NADPH fluorescence slope in experiment [5] is -3.2e-05 (inactive). In addition, in experiment [6], the slope was 0.00255 (inactive).

Consider `Cc1nn(-c2ccc(F)cc2)c2c1cc(C#N)c1nc3ccccc3n12`, for which the cell count in experiment [1] is 664. Besides, the inhibition in experiment [1] was 9.6% (inactive); in experiment [3] it was 2.3% (inactive); in experiment [7], 9.91% (inactive); in experiment [8], 23.6% (inactive). Also, the inhibition of aggregation in experiment [2] is 29.9% (inactive). Also, the nuclei count is 69.3% in experiment [2] and 102% in experiment [3]. Moreover, the fluorescence slope in experiment [4] was -0.000912 (active). For the same compound, the NADPH fluorescence slope in experiment [5] is 1.1e-05 (inactive). Moreover, in experiment [6], the slope was 0.00318 (inactive).

For the compound `CCOc1ccc2[nH]c(=O)c(C(c3nnnn3Cc3ccco3)N3CCC(C)CC3)cc2c1` (centres undefined), the cell count in experiment [1] worked out at 218. The inhibition in experiment [1] is 0.8% (inactive); in experiment [3], -65.3% (inactive); in experiment [7], 13% (inactive); in experiment [8], 20.5% (inactive). Also, the inhibition of aggregation in experiment [2] was 13.4% (inactive). For the same compound, the nuclei count in experiment [2] was 97.1%; in experiment [3], 82.3%. In addition, the fluorescence slope in experiment [4] is -0.539 (inactive). In addition, the NADPH fluorescence slope in experiment [5] is -2.2e-05 (inactive). The slope in experiment [6] was 0.00417 (inactive).

Turning to `Cc1cc2ccccn2c1C(=O)c1ccncc1`, in experiment [1], the cell count stood at 602. The inhibition is -0.6% (inactive) in experiment [1], -1.7% (inactive) in experiment [3], 11% (inactive) in experiment [7] and -0.108% (inactive) in experiment [8]. Also, the inhibition of aggregation in experiment [2] was 11.7% (inactive). Also, the nuclei count in experiment [2] turned out to be 77.4%; in experiment [3], 111%. The fluorescence slope in experiment [4] is -0.62 (inactive). The NADPH fluorescence slope in experiment [5] is 9.9e-07 (inactive). Further, the slope in experiment [6] was 0.00577 (inactive).

On to `CC1CCN(S(=O)(=O)c2cn(CC(=O)N3CCN(C)CC3)c(=O)c3ccccc23)CC1`, for which the cell count in experiment [1] amounted to 278. Besides, the inhibition is -8.5% (inactive) in experiment [1], -28.3% (inactive) in experiment [3], 0.28% (inactive) in experiment [7] and 17.6% (inactive) in experiment [8]. For the same compound, in experiment [2], the inhibition of aggregation was -2.7% (inactive). Moreover, the nuclei count in experiment [2] turned out to be 91.6%; in experiment [3], 121%. Also, the fluorescence slope in experiment [4] was -0.604 (inactive). Also, the NADPH fluorescence slope in experiment [5] is 5.5e-06 (inactive). For the same compound, in experiment [6], the slope is 0.00569 (inactive).

As for `CC(=O)Nn1c(C)nnc1-n1nc(C)cc1C`, the cell count in experiment [1] turned out to be 594. The inhibition was -9.2% (inactive) in experiment [1], -52.4% (inactive) in experiment [3], 5.42% (inactive) in experiment [7] and 18.4% (inactive) in experiment [8]. Also, the inhibition of aggregation in experiment [2] is 11.6% (inactive). For the same compound, the nuclei count amounted to 94.1% in experiment [2] and 117% in experiment [3]. Moreover, in experiment [4], the fluorescence slope was -0.474 (inactive). The NADPH fluorescence slope in experiment [5] is -9.2e-05 (inactive). For the same compound, the slope in experiment [6] was 0.00573 (inactive).

With `O=C(CSc1nnc(CNC(=O)c2cccs2)o1)NCCc1ccccc1`, the cell count in experiment [1] was 644. Moreover, the inhibition in experiment [1] is -2.2% (inactive); in experiment [3], -25.7% (inactive); in experiment [7] it was 18.5% (inactive); in experiment [8] it was 16.6% (inactive). The inhibition of aggregation in experiment [2] was -14.6% (inactive). Further, the nuclei count in experiment [2] stood at 82.7%; in experiment [3], 115%. The fluorescence slope in experiment [4] was -0.375 (inactive). Moreover, the NADPH fluorescence slope in experiment [5] is -4.4e-05 (inactive). Further, in experiment [6], the slope is 0.00483 (inactive).

Regarding `Brc1ccc2[nH]c3nc(SCCN4CCOCC4)nnc3c2c1`, the cell count in experiment [1] turned out to be 683. Further, the inhibition in experiment [1] was -6.3% (inactive); in experiment [3], -31.6% (inactive); in experiment [7] it was -18.9% (inactive); in experiment [8] it was -40.9% (inactive). Besides, in experiment [2], the inhibition of aggregation was 9% (inactive). Also, the nuclei count in experiment [2] was determined as 84.2%; in experiment [3], 114%. Also, the fluorescence slope in experiment [4] is -0.56 (inactive). Besides, the NADPH fluorescence slope in experiment [5] was 1.6e-05 (inactive). Besides, in experiment [6], the slope is 0.00594 (inactive).

In the case of `CCn1c(=O)c(C(=O)NCCc2ccccc2)c(O)c2ccccc21`, the cell count in experiment [1] amounted to 724. Moreover, the inhibition is -0.3% (inactive) in experiment [1], -9.2% (inactive) in experiment [3], 18.3% (inactive) in experiment [7] and 12.5% (inactive) in experiment [8]. The inhibition of aggregation in experiment [2] is -18.1% (inactive). Further, the nuclei count in experiment [2] is 96.4%; in experiment [3], 104%. Further, the fluorescence slope in experiment [4] was -0.302 (inactive). The NADPH fluorescence slope in experiment [5] was -2.8e-06 (inactive). The slope in experiment [6] was 0.0106 (inactive).

Regarding `O=C(O)CCc1ccc(-c2cccs2)o1`, in experiment [1], the cell count was found to be 314. Also, the inhibition is -7.8% (inactive) in experiment [1], -23.1% (inactive) in experiment [3], 16.2% (inactive) in experiment [7] and 27% (inactive) in experiment [8]. Also, the inhibition of aggregation in experiment [2] was -10.2% (inactive). For the same compound, the nuclei count in experiment [2] amounted to 103%; in experiment [3] it was 118%. Moreover, the fluorescence slope in experiment [4] was -0.366 (inactive). The NADPH fluorescence slope in experiment [5] is -0.00014 (inactive). For the same compound, the slope in experiment [6] was 0.00568 (inactive).

`CC1CCN(Cc2ccc(-c3nn[nH]n3)cc2)CC1`: the cell count in experiment [1] is 582. Also, the inhibition in experiment [1] was -2.9% (inactive); in experiment [3] it was -29.4% (inactive); in experiment [7], 15.7% (inactive); in experiment [8], 27.1% (inactive). Also, the inhibition of aggregation in experiment [2] was 17.9% (inactive). In addition, the nuclei count stood at 96.8% in experiment [2] and 90.6% in experiment [3]. For the same compound, in experiment [4], the fluorescence slope was -0.659 (inactive). The NADPH fluorescence slope in experiment [5] is 2.2e-05 (inactive). For the same compound, the slope in experiment [6] was 0.00582 (inactive).

For `Cc1ccc(S(=O)(=O)Cc2ccc(C(=O)N3CCN(Cc4ccccc4)CC3)o2)cc1`, the cell count in experiment [1] is 760. The inhibition in experiment [1] was -9.8% (inactive); in experiment [3], -76.2% (inactive); in experiment [7], 10.7% (inactive); in experiment [8], 37.2% (inactive). In addition, in experiment [2], the inhibition of aggregation was -10.9% (inactive). For the same compound, the figures for the nuclei count in experiment [2] and in experiment [3] were 101% and 118%, respectively. The fluorescence slope in experiment [4] is -0.569 (inactive). In addition, the NADPH fluorescence slope in experiment [5] was -1.3e-05 (inactive). Moreover, the slope in experiment [6] is 0.00635 (inactive).

Take `O=C(C1CCC(N2C(=O)C3CC=CCC3C2=O)CC1)N1CCCCC1` (centres undefined): in experiment [1], the cell count was determined as 257. The inhibition in experiment [1] was 22.4% (active); in experiment [3], 23.7% (inactive); in experiment [7], 5.96% (inactive); in experiment [8], 27.2% (inactive). Besides, in experiment [2], the inhibition of aggregation is 7.8% (inactive). In addition, the nuclei count in experiment [2] is 80.1%; in experiment [3], 97.6%. In experiment [4], the fluorescence slope is -0.356 (inactive). Besides, in experiment [5], the NADPH fluorescence slope is -5.2e-05 (inactive). The slope in experiment [6] was 0.00567 (inactive).
